Source: the OligoGym collection

target: C17orf89; test: pooled miR-30 sensor sort-seq; sequence = guide strand; conditions: shRNA
Note: reference of the scale not given here.

Sequence | sensor-assay potency score (higher = more potent)
TCTTCTTGGCCGCAGCGGCGAA | -1.65
TTCTTGGCCGCAGCGGCGAAGC | -1.54
TTACTCAGGCGGCCGCCCGGGG | -1.34
TCGCACGCGGCCCCACACCGCT | -1.58
TACGCCGCGGCCTCGGCCCCGC | -1.68
AGGCCTGCACGCACCTGCCGTA | -1.48
AAGTCCTTACTCAGGCGGCCGC | -1.52
TCGAACTCCCGCGCGCAGAAGT | -1.83
AGGGCCTCGAACTCCCGCGCGC | -1.88
CAGAAGTCCTTACTCAGGCGGC | -1.6
TCCCGCGCGCAGAAGTCCTTAC | -1.42
TTGGCCGCAGCGGCGAAGCAGC | -1.67

target: C18orf34; test: as above; conditions: shRNA

Sequence | sensor-assay potency score (higher = more potent)
TTTTGTTGACACAAGGTGCTGG | 0.854
TTGTCGAGACTTCTGATTCTTT | -0.716
TAATTCTATAACATCACTCAAA | -0.981
TTTTTTATTGTCTTCCGTCAGT | -0.408
TTGAAGTTCCTGATTCTGCTTA | 0.774
TTGTCTTACTTTTAGTTGCTTC | -0.608
TATTCTTTCTTGATCTCTGTTG | -0.0146
TTTCATCTCTCTTTTCTCCTGG | 0.616
TACACTGTTATCTGAACTGTGT | 0.065
TTCATCTTCTAGTTGAAGCAGA | -0.375
TAGTTTTTTCTGAAGCACCATT | -0.995
TTCTTCATTAACTTTTCTGTGT | 0.0915

target: C18orf56; test: as above; conditions: shRNA

Sequence | sensor-assay potency score (higher = more potent)
TCGGTATTCGGCATGCAGGCGC | -0.876
TTAGTATTTTGATCATTGCTGC | -0.0513
ATGCAGGCGCGCTACAGCCTGA | -1.57
TCTAATGCATCCTATATCCAGT | -0.446
TAGTCCTAACCTCAATCCTGCC | -1.52
ACACACAGCAGCGACAGCCGGG | -1
TTAGTCCTAACCTCAATCCTGC | -0.842
TATTTTGATCATTGCTGCCTTT | -0.437
TAGAATTATCTCTTCATCTGGG | 0.794
TTTAGTCCTAACCTCAATCCTG | -0.687
TATCTCTTCATCTGGGACCTGG | -0.00491
TTAGGGACGTGACTGGCGCGGG | -1.11

target: C19orf26; test: as above; conditions: shRNA

Sequence | sensor-assay potency score (higher = more potent)
TTCTTGACCTTGAAATAGGGGC | -0.421
TTCCACTTCTTGACCTTGAAAT | -1.35
TTGCAGAGGAGCAGGACGCCAG | -1.16
